Results filed as inconclusive are left out. A number with no mark means an inactive call. Calls of active or inactive are those of the source. Calls follow the shape of the dose curve; as a rule, active = well fitted inhibition curve with a large enough effect; inconclusive = small, poorly fitted or top-dose-only effect, or effect the other way; inactive = flat fitted curve, though single readings scatter.
target: Ubiquitin carboxyl-terminal hydrolase 2 (Homo sapiens) (UniProt O75604); assay: Ub-rhodamine 110 based assay for inhibitors Ubiquitin-specific Protease USP2a; settings: USP2a Ub-rhodamine110 cleavage, fluorescence; series mostly up to 38.3 µM; activity change, negative = inhibition: at the top concentration; also: nearly all actives have a fitted effect of over 50% in size
From the text: NIH Molecular Libraries Probe Centers Network [MLPCN] NIH Chemical Genomics Center [NCGC] MLPCN Grant: XO1-MH079852-01 PI Name: Nicholson, Ben. Progenra Inc, Malvern, PA NCGC Assay Overview: Homeostasis of cellular proteins is maintained through a combination of synthesis and degradation. The pathway that accounts for the majority of protein degradation is the ubiquitin-proteasomal pathway. Ubiquitin (Ub) is highly conserved in all cells and the generation of a multi-Ub chain typically targets proteins for degradation by the proteasome. However, ubiquitination is highly reversible and dynamic. Deubiquitination, the reverse process, is catalyzed through the action of enzymes referred to as isopeptidases or deubiquitinating enzymes (DUBs). This group of enzymes is collectively responsible for maintaining adequate pools of free ubiquitin and regulating the ubiquitination status of cellular proteins. The class of DUBs referred to as the ubiquitin-specific proteases (USP) family functions endoproteolytically to cleave Ub chains from a wide range of protein substrates. USP2a deubiquitinates fatty acid synthase (FASN) which has recently been identified as an emerging oncology target. To identify inhibitors of USP2a a cell-free assay was employed. This assay measures cleavage of a profluorescent substrate (Ub-Rhodamine 110; Boston Biochem Cat#: U-555) by USP2a. The assay gives a fluorescent read-out at excitation/emission wavelengths of 485/531. The USP2a enzyme was provided by Progenra, Inc. licensed for sale by LifeSensors, Inc.
NCGC Assay Protocol: The assay buffer, prepared fresh at the day of the assay, contains 20mM Tris-HCl pH 8.0, 2mM CaCl2, 2mM beta-Mercaptoethanol, 0.05% CHAPS. 3uL of 10 nM (5 nM final) USP2a, was dispensed into a medium-binding black solid Kalypsys 1,536 well plate using the Kalypsys dispenser. The assay plate was then pinned with 23nL compounds in DMSO with a Kalypsys pintool in columns 5-48 (0.3% final DMSO concentration). The negative control was buffer/DMSO only in column 3. The assay plate is incubated at RT for 30min. Subsequently, 3uL of 300 nM Ub-Rhod110 (150 nM final) was dispensed into the plate using a Kalypsys dispenser. Plates were read after every minute for 7 min on a ViewLux (Perkin Elmer) plate reader using the following wavelengths: Ex 485nm /Em 531nm. Data were normalized to the AC100 inhibition (buffer alone). Concentration-response curves were fitted to the normalized data and the concentration-response curves were then classified based on curve quality (r2), response magnitude and degree of measured activity. The time zero reading was used to flag fluorescence artifacts.
% is scaled to controls: 0 for no effect and ±100 for the full control effect; potency is read from the fitted curve at half-maximal effect.

Chain of Ubiquitin carboxyl-terminal hydrolase 2 (Homo sapiens) (O75604 whole entry, looked up): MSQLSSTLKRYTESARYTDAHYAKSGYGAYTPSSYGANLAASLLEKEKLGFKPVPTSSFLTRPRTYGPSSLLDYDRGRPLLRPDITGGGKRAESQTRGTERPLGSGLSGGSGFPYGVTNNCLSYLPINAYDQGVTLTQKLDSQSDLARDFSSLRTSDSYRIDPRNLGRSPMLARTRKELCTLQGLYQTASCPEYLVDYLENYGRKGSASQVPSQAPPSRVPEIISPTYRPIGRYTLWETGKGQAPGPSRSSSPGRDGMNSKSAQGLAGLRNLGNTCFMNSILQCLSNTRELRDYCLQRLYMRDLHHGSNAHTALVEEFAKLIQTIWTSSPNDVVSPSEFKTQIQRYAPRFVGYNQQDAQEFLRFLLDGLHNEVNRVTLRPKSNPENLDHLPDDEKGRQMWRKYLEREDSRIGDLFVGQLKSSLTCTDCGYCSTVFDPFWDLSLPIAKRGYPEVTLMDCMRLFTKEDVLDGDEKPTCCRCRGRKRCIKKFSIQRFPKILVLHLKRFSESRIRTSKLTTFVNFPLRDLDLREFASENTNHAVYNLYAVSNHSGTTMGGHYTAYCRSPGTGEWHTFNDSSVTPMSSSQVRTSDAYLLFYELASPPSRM

| SMILES | activity change, negative = inhibition [%] | Potency |
| --- | --- | --- |
| COc1ccc(S(=O)(=O)Cc2ccc(C(=O)N3CCC4(CC3)OCCO4)o2)cc1 | -1.83 | – |
| Cc1nn(Cc2ccc(Cl)cc2Cl)c(Cl)c1C(=O)Nc1ccc(OC(F)F)cc1 | -24.9 | – |
| CCCCn1c(=O)c(C(=O)Nc2ccccc2S(N)(=O)=O)c(O)c2ccccc21 | – | 10 µM (active) |
| CCCC1=C(C(=O)OCC)C2(C(=O)Nc3ccc(C)cc32)C(C#N)=C(N)O1 (stereo unspecified) | 0.66 | – |
| Clc1ccc(C(c2ccc(Cl)cc2)n2cc[n+](CC(OCc3ccc(Cl)cc3Cl)c3ccc(Cl)cc3Cl)c2)cc1 (stereo unspecified) | – | 10 µM (active) |
| CC(C)N1C(=O)/C(=C/C=C/c2ccco2)C(=O)N(Cc2ccco2)C1=O | – | 12.6 µM (active) |
| CC(=Nc1ccc2c(c1)CCC2)c1c(O)n(C)c(=O)n(C)c1=O | -8.7 | – |
| COc1ccc(NC(=O)c2c(C)nn(Cc3ccccc3Cl)c2Cl)cc1Cl | -1.79 | – |
| FC(F)(F)c1ccc2c(c1)N(CCCN1CCN(CCCl)CC1)c1ccccc1S2 | -0.395 | – |
| O=c1[nH]c(=O)n(Cc2ccc(F)cc2)c(O)c1C=NCCCn1ccnc1 | -2.32 | – |
| O=C(O)c1cccc2c1NC(C(=O)O)C1CC(Sc3ccccc3[N+](=O)[O-])C(Cl)C21 (stereo unspecified) | – | 5.01 µM (active) |
| CC1Oc2cc3c(-c4c(O)cc(O)c5c(O)c6c(cc45)OC(C)C(C)C6=O)c(O)cc(O)c3c(O)c2C(=O)C1C (stereo unspecified) | – | 2 µM (active) |
| O=C(COc1ccc(S(=O)(=O)N2CCOCC2)cc1)N1CCN(Cc2ccc3c(c2)OCO3)CC1 | -0.487 | – |
| OC(c1ccncc1)(c1ccc(F)cc1)c1ccc(F)cc1 | -11.2 | – |
| Nc1ccc(S(=O)(=O)N2CCCCC2c2cccnc2)cc1 (stereo unspecified) | -0.331 | – |
| O=C1NC(=O)[C@]2(Cc3ccccc3N3CCN(c4ccccc4)CC32)C(=O)N1Cc1ccccc1 (stereo partly specified) | – | 6.31 µM (active) |

— PubChem BioAssay AID493170 (National Center for Advancing Translational Sciences (NCATS), 2011)
